Compound activity from PubChem BioAssay.
GluA2 TARP mod – modulates AMPAR-stargazin complexes | O88602+P19491 | HEK293 GluA2+stargazin, membrane potential dye (FDSS), glutamate EC50; hits were called plate by plate, in both directions | calls only at 30 µM | 40,000 compounds, 3.5% hits | AID 1259245;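 active = any of four per-well response measures lying three or more SD from its plate-wide compound average, in either direction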
GIRK2 act – GIRK2 channel activators by thallium flux | P48051 | HEK293 GIRK2/NPY4 cells, thallium flux fluorescence | activation (% efficacy), % for hits at 37.5 µM | 34,000 tested, under 10 active | AID 1259324;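 active = primary screen hit, no activity in plain HEK293 cells, and in GIRK2-only cells above 5% efficacy rising with concentration; inactive = the rest, including fluorescent compounds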;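 note: efficacy is normalized control-subtracted fluorescence 15 s after thallium addition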
Target sequence (P48051 whole entry, looked up): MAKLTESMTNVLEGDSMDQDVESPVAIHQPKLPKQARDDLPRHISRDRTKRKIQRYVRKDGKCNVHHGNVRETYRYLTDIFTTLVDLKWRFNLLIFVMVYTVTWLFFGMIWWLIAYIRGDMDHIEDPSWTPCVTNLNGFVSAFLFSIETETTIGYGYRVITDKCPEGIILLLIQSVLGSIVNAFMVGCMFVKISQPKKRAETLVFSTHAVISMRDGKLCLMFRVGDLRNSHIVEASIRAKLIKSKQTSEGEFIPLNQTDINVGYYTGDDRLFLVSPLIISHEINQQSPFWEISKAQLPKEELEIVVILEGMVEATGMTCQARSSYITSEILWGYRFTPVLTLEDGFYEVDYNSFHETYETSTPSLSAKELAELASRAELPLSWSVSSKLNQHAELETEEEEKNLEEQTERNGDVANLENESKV
* hit, by the source's call; i = inactive; · = no result shown; + = active, no number. Shown is part of a subset that was picked to be rich in hits.

SMILES	GluA2 TARP mod	GIRK2 act
CSCCC(C)(O)CNC(=O)c1cc2ccccc2o1 (stereo not drawn)	+	i
Cc1nn(-c2ccc(F)cc2)c2ncc(C(=O)NCCc3ccccc3)c(Cl)c12	i	i
Cc1cc(C)c(S(=O)(=O)N2CCN(c3c(C)cccc3C)CC2)c(C)c1	i	·
COc1cc(NC(=O)Cc2csc(NC(=O)C3CCC(=O)N3)n2)cc(OC)c1OC (stereo not drawn)	i	i
O=C(Cn1c(Cc2ccccc2)nc2ccccc21)N1CCCCCC1	i	i
O=C(c1cnn2ccccc12)N1CCN(S(=O)(=O)CCN2C(=O)CCCC2=O)CC1	i	i
CSc1ccccc1NC(=O)C(=O)NCC1CCN(Cc2ccccc2)CC1	i	i
CC1(C)Cc2cccc(OCCCS(=O)(=O)N3CCN(C(=O)c4ccco4)CC3)c2O1	·	i
Nc1ccc2c3c(cccc13)C(=O)N(c1ccccc1)C2=O	+	·
COc1ccc(CC(=O)Nc2cc(C)nn2-c2nc(-c3cccs3)cs2)cc1	i	i
COc1cc(CCN2C(=O)c3cccc4cccc(c34)C2=O)c(S(=O)(=O)N2CCCCCC2)cc1OC	i	·
CCC(=O)Nc1ccc(S(=O)(=O)Nc2ccc3c(c2)CCCN3C(=O)c2ccccc2)cc1	i	·
COC(=O)c1c(NC(=O)c2cc(C)no2)sc2c1CC(C)(C)NC2(C)C	·	i
Cc1ccccc1Cn1c(C2CC(=O)N(C(C)(C)C)C2)nc2ccccc21 (stereo not drawn)	+	·
CC(C)Oc1ccc(C(=O)NCC2CCN(C(C)C)CC2)cc1	·	i
O=C(/C=C/c1ccc([N+](=O)[O-])cc1)N(CCN1CCOCC1)c1nc2ccccc2s1	i	·
COc1ccc(S(=O)(=O)CCCC(=O)Nc2nc(-c3cccc([N+](=O)[O-])c3)cs2)cc1	i	i
O=C(Cn1nc(S(=O)(=O)c2ccccc2)ccc1=O)Nc1ccc(Cl)cc1	+	i
CCN(C1CCCCC1)S(=O)(=O)c1ccc(C(=O)Nc2ccc([N+](=O)[O-])cc2)cc1	i	i
COCCN=Cc1c(NCCOC)nc2ccccn2c1=O	+	i
Cn1nc(-c2ccc(F)cc2)cc1C(=O)N1CCC(c2nnc(-c3ccco3)s2)CC1	i	i
Cc1ccc(CNC(=O)c2cnc3c(c(C)nn3-c3ccc(F)cc3)c2Cl)cc1	i	i
O=C(NCC1CCN(C(=O)c2cc3ccccc3o2)CC1)c1cc(Cl)ccc1Cl	i	i
COc1ccc(C(=O)NCCN2CCCC2)cc1	i	·
COCCN1CCC(CNC(=O)C2CCN(S(C)(=O)=O)CC2)CC1	·	i
SMILES	GluA2 TARP mod	GIRK2 act
O=C(NCC(c1ccco1)N1CCOCC1)C1CC=CCC1 (stereo not drawn)	+	i
COc1ccc(CCC(=O)N2CCN(c3ccc(OC)nn3)CC2)cc1	i	i
COc1ccc(-n2nc3c(c2NC(=O)C(=O)N2CCCC2)CSC3)cc1	+	i
Cn1c(=O)c2cc(C(=O)NCc3ccccc3)sc2n(C)c1=O	i	i
Cc1cc(N2CCN(CC#N)CC2)n2nc(C(F)(F)F)c(-c3ccccc3)c2n1	i	i
CC(=O)c1ccc(C(=O)Nc2nnc(-c3cc(C)n(C)n3)o2)cc1	+	i
CCN1C(SCC(=O)NCc2ccccc2Cl)=NS(=O)(=O)c2ccccc21	i	i
Cn1cccc(C(=O)NCC(O)(c2ccccc2)C2CC2)c1=O (stereo not drawn)	i	·
Cn1nnc2c(SCC(=O)Nc3cccc(Cl)c3)ncnc21	i	i
CC(=O)c1ccc(NC(=O)Cn2c(=O)n(Cc3ccccc3)c(=O)c3nscc32)cc1	+	i
NCC(=O)N1CCOC(c2ccccc2)C1 (stereo not drawn)	i	i
O=C(c1cc(-c2ccco2)on1)N1CCN(Cc2nc(-c3ccccc3)cs2)CC1	i	i
O=C(Nc1nc(-c2ccncc2)cs1)C1CCCN(S(=O)(=O)c2cccs2)C1 (stereo not drawn)	i	·
COc1ccc(C2(CNC(=O)Cc3ccc(S(=O)(=O)C(C)C)cc3)CCCC2)cc1	i	i
COc1ccc(-n2ccnc(SCc3ccc(F)cc3Cl)c2=O)cc1	i	·
COc1cc(C(=O)Nc2c(C(C)C)cccc2C(C)C)cc(OC)c1OC	+	i
COc1cccc(C(CNC(=O)C2(c3cccs3)CCCC2)N2CCOCC2)c1 (stereo not drawn)	+	i
Cc1ccc(S(=O)(=O)N2CCCCC2CC(=O)Nc2ccon2)cc1 (stereo not drawn)	i	i
O=C(Nc1ccc(N2CCCC2=O)cc1)c1ccc2c(c1)OCO2	i	i
Cn1c(=O)c2c(nc(CN3CCN(c4ccccc4F)CC3)n2CC(=O)C(C)(C)C)n(C)c1=O	i	i
COc1ccc(-c2nnc(NC(=O)Cc3ccc(C)cc3)o2)c(OC)c1	i	i
